Source: PubChem
Sampled rows, rich in hits. Any-hit rate of the full collection: about 6.7%.
T cruzi growth-1: T. cruzi proliferation inhibition; T. cruzi beta-gal in NIH3T3, GalScreen luminescence, 90 h; inhibition, % at 8.34 µM; hit rate 5.9% among 77,000;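 active means mean inhibition above about 93%, with at least 55% of replicates each passing it, limit read from the data, passing the limit was not always enough; inconclusive means only one of those two conditions holds; inactive means neither condition holds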
C diff HTS: C. difficile growth inhibition; AID 1259249; growth activity, negative = inhibition, % at 16 µg/mL (by protocol); hit rate 0.25% among 86,000; Clostridium difficile clinical isolate growth, OD600, 24 h; stronger effect = lower value;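 active means mean growth activity at or below -80% and every replicate also at or below -80%; inconclusive means mean at or below -80% but some replicate above -80%; inactive means mean growth activity above -80%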
Pf Dd2 inh: inhibitors of Plasmodium falciparum Dd2 growth. P. falciparum Dd2 growth, SYBR Green, 72 h; stronger effect = lower value. AID 1159554. hit rate 2.3% among 94,000. activity change, % at 10 µM; in the data active means activity change below about -80%; inconclusive means no clear call, values can overlap the other calls
T cruzi growth-2: blocks T. cruzi growth in NIH3T3 host cells. shares compounds with T cruzi growth-1. T. cruzi beta-gal in NIH3T3, GalScreen luminescence, 90 h. inhibition, % at 8.35 µM. hit rate 72% among 5,600. AID 651739;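 active means mean replicate inhibition above about 95% and at least 55% of replicates individually reaching it, limit read from the data; inconclusive means only one of the two criteria is met; inactive means neither criterion is met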
T cruzi growth-3: Trypanosoma cruzi proliferation inhibition. shares compounds with T cruzi growth-1. T. cruzi beta-gal in NIH3T3, GalScreen luminescence, 90 h. inhibition, % at 2.09 µM. hit rate 21% among 5,600. AID 651740;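 active means mean inhibition above about 95%, with at least 55% of replicates also reaching it, limit read from the data; inconclusive means meets just one of the two conditions; inactive means meets neither condition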
3T3 cytotox: NIH/3T3 (mouse) viability loss. hit rate 14% among 5,600. cytotoxicity (signal decrease), % at 8.35 µM. shares compounds with T cruzi growth-1. NIH/3T3 viability, CellTiter-Glo ATP luminescence, 90 h;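 active means mean signal decrease across replicates above about 35% based on untreated-well scatter, with enough replicates individually passing, limit read from the data; inconclusive means no rule stated though some were filed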
3T3 cytotox 2: NIH/3T3 (mouse) viability loss; shares compounds with T cruzi growth-1; NIH/3T3 viability, CellTiter-Glo ATP luminescence, 90 h; inhibition, % at 24.9 µM; hit rate 56% among 5,600; AID 651744;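 active means mean loss of cell viability signal at or above a set limit, and enough replicates individually reaching it; inconclusive means meets only the mean limit or only the replicate share; inactive means meets neither condition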
A number is an active result.

`O=C(Nc1ccccc1)N1CCCCN2[C@H](CO)[C@H](c3ccc(-c4ccccc4)cc3)[C@@H]2C1` gave T cruzi growth-1 112, C diff HTS inactive, Pf Dd2 inh inactive, T cruzi growth-2 109, T cruzi growth-3 inactive, 3T3 cytotox inactive and 3T3 cytotox 2 inactive.
For COc1ccccc1CNC(=O)C[C@H]1CC[C@@H]2[C@H](COC[C@@H](O)CN2C(=O)Nc2ccccc2)O1 the results were T cruzi growth-1 inactive and Pf Dd2 inh inactive.
`C[C@@H]1CN([C@H](C)CO)C(=O)Cc2cc(NC(=O)C3CCCCC3)ccc2O[C@@H]1CN(C)Cc1ccc(C(=O)Nc2ccccc2N)cc1` gave C diff HTS inactive and Pf Dd2 inh inactive.
CC(C)C#Cc1ccc([C@H]2[C@@H](CO)N(C(=O)C3CCC3)[C@H]2C#N)cc1 was read as T cruzi growth-1 inactive, C diff HTS inactive and Pf Dd2 inh inactive.
`C[C@@H]1CN([C@H](C)CO)S(=O)(=O)c2ccc(C#Cc3ccccn3)cc2O[C@@H]1CN(C)Cc1cccc(F)c1` gave T cruzi growth-1 122, C diff HTS inactive, Pf Dd2 inh inactive, T cruzi growth-2 105, T cruzi growth-3 inactive, 3T3 cytotox inactive and 3T3 cytotox 2 70.
Cc1ccc(S(=O)(=O)Nc2ccc3c(c2)C(=O)N([C@H](C)CO)C[C@@H](C)[C@@H](CN(C)S(=O)(=O)c2ccccc2)OCCCC[C@@H](C)O3)cc1 was read as C diff HTS inactive and Pf Dd2 inh inactive.
Cc1noc(C)c1S(=O)(=O)Nc1ccc2c(c1)C(=O)N([C@@H](C)CO)C[C@@H](C)[C@H](CN(C)C(=O)Nc1ccc(C(F)(F)F)cc1)OCCCC[C@@H](C)O2 was read as T cruzi growth-1 inactive, C diff HTS inactive and Pf Dd2 inh inactive.
Screening CO[C@H]1CN(C)C(=O)c2ccc(NC(=O)c3nc4ccccc4s3)cc2OC[C@@H](C)N(Cc2ccncc2)C[C@@H]1C returned Pf Dd2 inh inactive.
For C[C@@H]1CN([C@@H](C)CO)S(=O)(=O)c2ccc(-c3cccc(C#N)c3)cc2O[C@@H]1CN(C)C(=O)Nc1ccccc1F the results were T cruzi growth-1 110, C diff HTS inactive, Pf Dd2 inh inactive, T cruzi growth-2 97, T cruzi growth-3 inactive, 3T3 cytotox 48 and 3T3 cytotox 2 68.
C[C@@H]1CN([C@H](C)CO)S(=O)(=O)c2ccc(-c3cccc(C#N)c3)cc2O[C@@H]1CN(C)C(=O)c1ccc(F)cc1 was read as T cruzi growth-1 101.1, C diff HTS inactive, Pf Dd2 inh inactive, T cruzi growth-2 101.6, T cruzi growth-3 inactive, 3T3 cytotox inconclusive and 3T3 cytotox 2 88.3.
C[C@H](NC(=O)[C@H]1[C@H](CO)[C@H]2Cn3c(cccc3=O)[C@H]2N1S(C)(=O)=O)c1ccccc1 was read as T cruzi growth-1 inactive and C diff HTS inactive.
Screening C[C@H]1CN([C@@H](C)CO)C(=O)Cc2cc(NS(=O)(=O)c3ccc(Cl)cc3)ccc2O[C@H]1CN(C)S(=O)(=O)c1ccc(Cl)cc1 returned T cruzi growth-1 inactive, C diff HTS inactive and Pf Dd2 inh inactive.
`O=C(NC1CCCC1)N1CCCCN2[C@H](CO)[C@H](c3ccc(-c4ccccc4)cc3)[C@H]2C1` gave T cruzi growth-1 104, C diff HTS inactive, Pf Dd2 inh inactive, T cruzi growth-2 inactive, T cruzi growth-3 inactive, 3T3 cytotox inactive and 3T3 cytotox 2 104.
`C[C@@H]1CN([C@@H](C)CO)C(=O)c2cc(NC(=O)NC3CCCCC3)ccc2O[C@@H](C)CCCCO[C@H]1CN(C)S(=O)(=O)c1ccc(F)cc1` gave T cruzi growth-1 inconclusive, C diff HTS inactive, Pf Dd2 inh inactive, T cruzi growth-2 inactive, T cruzi growth-3 inactive, 3T3 cytotox inactive and 3T3 cytotox 2 inactive.
For C[C@@H]1CCCCO[C@@H](CN(C)Cc2ccc(C(F)(F)F)cc2)[C@@H](C)CN([C@@H](C)CO)C(=O)c2cc(NC(=O)Nc3cccc4ccccc34)ccc2O1 the results were T cruzi growth-1 inconclusive, C diff HTS inactive, Pf Dd2 inh inactive, T cruzi growth-2 108, T cruzi growth-3 100, 3T3 cytotox inactive and 3T3 cytotox 2 inactive.
For C[C@H](CO)N1C[C@H](C)[C@@H](CN(C)CC2CCCCC2)OCCCC[C@H](C)Oc2ccc(NC(=O)Nc3cccc4ccccc34)cc2C1=O the results were T cruzi growth-1 inactive, C diff HTS inactive and Pf Dd2 inh inactive.
COc1cccc(S(=O)(=O)N(C)C[C@H]2OCc3ccccc3-c3ccccc3C(=O)N([C@H](C)CO)C[C@@H]2C)c1 was read as T cruzi growth-1 inconclusive, C diff HTS inactive, Pf Dd2 inh inactive, T cruzi growth-2 inactive, T cruzi growth-3 inactive, 3T3 cytotox inactive and 3T3 cytotox 2 inactive.
`COc1ccc(NC(=O)N2CCCCN3[C@H](CO)[C@@H](c4ccc(-c5ccccc5F)cc4)[C@@H]3C2)cc1` gave T cruzi growth-1 inactive, C diff HTS inactive and Pf Dd2 inh inactive.
Screening COCC(=O)N1CC[C@H]2[C@@H]1c1cc(-c3cccc(OC)c3)ccc1N(C)[C@H]2CO returned T cruzi growth-1 101.0, C diff HTS inactive, Pf Dd2 inh inactive, T cruzi growth-2 107.9, T cruzi growth-3 inactive, 3T3 cytotox inactive and 3T3 cytotox 2 inactive.
Screening C[C@H](CO)N1C[C@H](C)[C@H](CN(C)Cc2ccc(-c3ccccc3)cc2)Oc2c(NC(=O)c3ccncc3)cccc2C1=O returned T cruzi growth-1 99, C diff HTS inactive, Pf Dd2 inh inactive, T cruzi growth-2 105, T cruzi growth-3 inconclusive, 3T3 cytotox 56 and 3T3 cytotox 2 47.
Screening C[C@@H]1CN([C@@H](C)CO)C(=O)c2cc(NC(=O)Nc3ccc4c(c3)OCO4)ccc2O[C@@H]1CN(C)Cc1ccncc1 returned T cruzi growth-1 inactive, C diff HTS inactive and Pf Dd2 inh inactive.
For CNC[C@@H]1Oc2ccc(NC(=O)Nc3ccc(F)cc3)cc2CC(=O)N([C@@H](C)CO)C[C@H]1C the results were C diff HTS inactive and Pf Dd2 inh inactive.
For COC(=O)C[C@@H]1CC[C@@H](NC(=O)c2ccccc2)[C@@H](CO)O1 the results were T cruzi growth-1 inactive, C diff HTS inactive and Pf Dd2 inh inactive.
Screening O=C(c1ccccn1)N1CC[C@H]2[C@H](CO)Nc3ccc(-c4ccccc4)cc3[C@H]21 returned T cruzi growth-1 99, C diff HTS inactive, Pf Dd2 inh inactive, T cruzi growth-2 inconclusive, T cruzi growth-3 inactive, 3T3 cytotox inactive and 3T3 cytotox 2 inactive.
Screening O=C(C[C@H]1CC[C@H]2[C@@H](COC[C@H](O)CN2Cc2ccccc2)O1)NCCc1ccccc1 returned T cruzi growth-1 inactive and Pf Dd2 inh inactive.
Screening C[C@H]1CN([C@@H](C)CO)S(=O)(=O)c2ccc(C3=CCCCC3)cc2O[C@H]1CN(C)C(=O)c1ccc(F)cc1 returned T cruzi growth-1 inactive, C diff HTS inactive and Pf Dd2 inh inactive.
